Shown are actives, neighbours in structure and some others; about 19% of the full set was active somewhere.
HT1080 IDH1KD tx = qHTS for induction of synthetic lethality in tumor cells producing 2HG: qHTS for the HT-1080-IDH1KD cell line | Potency, µM (titrated, usually from 46.1 µM), without a hit: top-dose activity, negative = toxicity, most hits filed as cytotoxic | 360,000 compounds, 2% hits | AID 686971, 2013 | HT-1080 IDH1 knockdown viability, ATP luminescence, 48 h;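 also: 0% = DMSO wells and -100% = cell-free medium wells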
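HT-1080-IDH1KD cells (IDH1 knocked down), 750/well in RPMI with 5% FBS, treated with compound 48 h at 37 degrees C. Viability by CellTiter-Glo luminescence, normalised to DMSO and no-cell wells; concentration-response curves classed.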
KB-V1 cytotox = qHTS assay for MDR1-selective chemotherapeutics: Primary screen using the drug-selected MDR subline cells KB-V1 | 400,000 compounds, 3.4% hits | KB-V1 MDR cells viability, CellTiter-Glo, 72 h | Potency, µM (titrated, usually from 46.1 µM), usual class: cytotoxic; also: nearly all actives have a fitted effect of over 60% in size
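Cytotoxicity toward P-gp-expressing KB-V1 cells was determined as loss of CellTiter-Glo luminescence after 72 h at 37 degrees C. Compounds were tested in quantitative HTS format across a concentration range, with curves fitted to normalized data.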
DT40 TDP1 no CPT = qHTS for Inhibitors of human tyrosyl-DNA phosphodiesterase 1 (TDP1): qHTS in cells in absence of CPT; DT40 Tdp1-/- hTDP1 cells, no CPT, ATP luminescence, 48 h; Potency, µM (series often up to 46.2 µM), without a hit: top-dose activity change, negative = growth inhibition, actives largely listed as inhibitors; 420,000 compounds, 15% hits; AID 686978, 2013; also: nearly all actives have a fitted effect of over 55% in size
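Growth kinetics read by CellTiter-Glo luminescence after ≥48 hr at 37 °C. Cells: DT40 Tdp1-/- stably carrying human TDP1, 400 per well, compound exposure in the absence of CPT (DMSO vehicle).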
DT40 TDP1 CPT = qHTS for Inhibitors of human tyrosyl-DNA phosphodiesterase 1 (TDP1): qHTS in cells in presence of CPT; chicken DT40 Tdp1-/-;hTDP1 cells + 20 nM CPT, ATP luminescence, 48 h; Potency, µM (series often up to 46.2 µM), for the others: top-dose activity change, negative = growth inhibition, most hits filed as inhibitors; 420,000 compounds, 12% hits; AID 686979, 2013; also: nearly all actives have a fitted effect of over 55% in size
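Cell growth measured by CellTiter-Glo luminescence after a minimum 48 h, 37 C compound exposure with 20 nM CPT in Tdp1-knockout DT40 cells stably expressing hTDP1, seeded 400/well; qHTS titration format.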
KB-3-1 tox = qHTS assay for MDR1-selective chemotherapeutics: Primary screen using the parental adenocarcinoma cell KB-3-1; KB-3-1 viability, CellTiter-Glo ATP luminescence, 72 h; Potency, µM (titrated, usually from 46.1 µM), actives largely listed as cytotoxic; 400,000 compounds, 1.4% hits; also: nearly all actives have a fitted effect of over 60% in size
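Using CellTiter-Glo luminescence, growth of non-resistant KB-3-1 adenocarcinoma cells is assessed 72 h after pin-tool compound addition at 37 °C. Normalized responses across the concentration series yield fitted curves.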
HT1080NT lethal = qHTS for induction of synthetic lethality in tumor cells producing 2HG: qHTS for the HT-1080-NT fibrosarcoma cell line | HT-1080-NT fibrosarcoma viability, CellTiter-Glo ATP luminescence, 48 h | Potency, µM (titrated, usually from 46.1 µM), for inactives: at the highest dose activity, negative = less viability, actives largely listed as cytotoxic | 360,000 compounds, 1.6% hits;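 also: NT is the 2HG producing partner of a matched IDH1 knockdown line; 0% = DMSO-treated cells and -100% = media-only wells without cells; nearly all actives have a fitted effect of over 55% in size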
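Luminescent CellTiter-Glo readout after 48 hours of compound exposure at 37 degrees C defined viability of HT-1080-NT cells. Activity was normalized to DMSO wells and cell-free media wells; concentration-response curves were fitted and assigned curve classes.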
* = called active by the depositor; i = inactive; ? = inconclusive; nt = not tested or not shown; [ ] = another dose, or the depositor's remark. Calls follow the shape of the dose curve; as a rule, active = well fitted curve in the direction sought with a large enough effect; inconclusive = small, poorly fitted or top-dose-only effect, or another doubt; inactive = no such curve, though single readings can be large; an effect the other way counts as inactive or inconclusive. Unless noted, % is scaled to controls: 0 for no effect and ±100 for the full control effect; potency is read from the fitted curve at half-maximal effect.

SMILES | HT1080 IDH1KD tx | KB-V1 cytotox | DT40 TDP1 no CPT | DT40 TDP1 CPT | KB-3-1 tox | HT1080NT lethal
COc1cc(OC)c(OC)cc1/C=C/c1nc2cc3ccccc3cc2c(=O)n1-c1ccccc1Br | nt | i | ? | ? | i | nt
CCC(C)(C)n1nnnc1C(c1ccc2ncccc2c1)N1CCCC(C)C1 (configuration not stated) | -9% | i | 11µM* | -22% | i | -5%
CCCCCCCN1C2=NCCCN2c2ccccc21 | ? | ? | 2.3µM* | 2.6µM* | ? | -7%
CCCNC(=O)C1(C)CCN(C(=O)c2ccc(C)c(F)c2)C1 (configuration not stated) | 14% | i | -2% | -1% | i | ?
O=C(NCc1ccc(F)cc1)C(=O)Nc1nc(C23CC4CC(CC(C4)C2)C3)cs1 | ? | 9.2µM* | ? | ? | ? | ?
Cc1cccc(OCc2nnc(SCC(=O)N3CCN(c4ccccc4)CC3)o2)c1C | -11% | ? | 18µM* | ? | i | -6%
COc1c(F)c(F)c(C(=O)Nc2cccc(Cl)c2N2CCOCC2)c(F)c1F | 3%[9.24 µM] | ? | 21µM* | 15µM* | i | 12%
O=C(Nc1ccc2c(c1)OCCO2)c1c(F)c(F)c(F)c(F)c1F | -2% | i | ? | 18µM* | i | -1%
CCOc1ccc(CC(=O)NC2CC(=O)N(c3ccc4c(c3)OCCO4)C2)cc1 (configuration not stated) | nt | nt | 5% | 5% | nt | nt
COCCCNC(=O)C[C@H]1C[C@H](C(=O)N2CCOCC2)[C@@]2(CCC3CCCC3)c3[nH]c4cc(CCC(=O)N(C)C)ccc4c3CCN2C1=O | 2% | i | -8% | 0% | i | -7%
CCCN1C2CCCC1CC(NC(=O)Nc1ccc(C(C)C)cc1)C2 (configuration not stated) | -13% | i | ? | 23µM* | i | -10%
CC1CCCN(C(=O)Cn2c(-c3nonc3N)nc3ccccc32)C1 (configuration not stated) | -4% | 7.3µM* | -28% | ? | i | 10%
O=C(Nc1ccc(N2CCOCC2)nc1)c1ccccc1Cl | 12% | i | -3% | 7% | i | 23%
O=C(Nc1ccc(-c2csc(Nc3ccccc3)n2)cc1)c1ccccc1 | -8% | i | 21µM* | 26µM* | ? | -6%
CCOC(=O)c1ccc(-c2c(-c3ccccc3OC)sc3cc4c(cc23)OCO4)cc1F | 3% | i | ? | ? | i | ?
O=C(Cn1c(=O)nc(-c2ccccc2)c2ccccc21)Nc1cccc(C(F)(F)F)c1 | nt | nt | 2% | -1% | nt | nt
CCOC1=C2CN(S(=O)(=O)c3ccc(C)cc3)[C@@H](c3ccccc3)C[C@H]2[C@H]2C(=O)N(c3ccccc3)C(=O)[C@H]2C1 | 21% | i | 13% | 5% | i | 7%
N#CC1=C(SCC(=O)NC2CCCCC2)NC(=O)CC1c1ccco1 (configuration not stated) | 9% | i | -17% | ? | 15µM* | 5%
COc1ccc(C2(c3ccc(OC)cc3)NC(=O)N(CC(=O)NCC(C)c3ccccc3)C2=O)cc1 (configuration not stated) | -3% | i | 3% | -4% | i | 0%[9.24 µM]
CCCCCn1c(=O)[nH]c2cc(C(=O)NC(C)CC)ccc2c1=O (configuration not stated) | nt | i | -1% | -1% | i | nt
CCOc1cc(CNc2ccc3c(c2)OCCO3)cc(Br)c1OCC | 2.3µM* | 2.6µM* | 0.82µM* | 2.6µM* | 5.2µM* | 1.8µM*
CCOC(=O)c1ccc(Nc2cc(C)nc(-c3ccccc3)n2)cc1 | 18µM* | ? | 5.2µM* | 4.6µM* | i | 16µM*
O=C(NCC1CCCO1)c1cc2ccccc2[nH]1 (configuration not stated) | 25% | i | ? | -22% | i | 20%
O=C1c2ccccc2C(=O)N1CCCCN(C(=O)c1ccc(Cl)s1)c1ccc(Cl)cc1 | 19% | ? | 21µM* | ? | i | 16%
COc1cc(C2C(Oc3ccccc3C)C(=O)N2Cc2ccc(F)cc2)cc(OC)c1OC (configuration not stated) | 4% | i | ? | 1% | i | -3%
SMILES | HT1080 IDH1KD tx | KB-V1 cytotox | DT40 TDP1 no CPT | DT40 TDP1 CPT | KB-3-1 tox | HT1080NT lethal
C[C@@H]1CN([C@@H](C)CO)C(=O)CCCn2nncc2CO[C@H]1CN(C)S(=O)(=O)c1ccc(C#N)cc1 | -4% | i | -26% | -16% | i | 2%
COc1cccc(/C=C/C(=O)OCC(=O)c2ccc(C)c(C)c2)c1OC | 0% | i | 26µM* | -28% | i | -4%
Cc1cc(Cl)ccc1NC(=O)CN1C(=O)COc2ccc(S(=O)(=O)Nc3ccccc3)cc21 | nt | i | ? | ? | i | nt
CCSc1nc(-c2cccc(Cl)c2)nc2c1Cc1c(CO)cnc(C)c1O2 | nt | i | -9% | -13% | i | nt
CC1=C(C(=O)OC2CCCCC2)C(c2cccnc2)n2nnnc2N1 (configuration not stated) | -8% | i | 12µM* | 8.2µM* | i | -3%
COCCN(C(=O)COC(=O)C12CC3CC(CC(O)(C3)C1)C2)c1c(N)n(Cc2ccccc2)c(=O)[nH]c1=O | 9% | i | -3% | 3% | i | 3%
O=C(O)CCCNc1cc(N2CCN(C(=O)c3ccco3)CC2)c2noc3c2c1C(=O)c1ccccc1-3 | ? | ? | ? | ? | i | ?
Cc1cccc(NC(=O)c2nc[nH]c2C(=O)Nc2ccccc2F)c1 | 6% | i | ? | ? | i | 26%
Cn1c(SCc2nnc(-c3ccccc3Br)o2)nc2sc3c(c2c1=O)CCC3 | 6%[9.24 µM] | i | 18µM* | ? | i | ?
CC(C)c1ccc(CN2CCN(C(=O)CCl)CC2)cc1 | ? | ? | 0.73µM* | 1.2µM* | ? | ?
Cc1ccc(-c2nc3ccccc3o2)cc1NC(=O)COc1ccccc1C | nt | ? | 4% | -8% | i | nt
Cc1cc(N(C)C)cc(C)c1/C=C/c1cc[n+](C)c2ccccc12 | nt | i | 0.56µM* | 0.56µM* | 4.6µM* | nt
CN(C)c1cccc(-c2ncc(F)c(N3CCC(C(N)=O)CC3)n2)c1 | nt | i | nt | nt | ? | nt
Cc1ccc(SCCC(=O)Nc2ccccc2C(=O)NC(C)C)cc1 | 1% | 2.9µM* | ? | -10% | i | -7%
CCc1cccc(C)c1NC(=O)Cn1cc2c(n1)CCCC2 | nt | i | ? | ? | i | nt

Assay outcomes from PubChem BioAssay.
